The source of these data is PubChem BioAssay.

One assay deals with Albumin (Bos taurus) (UniProt P02769). The assay is described as follows: bovine serum albumin binders on microarray, profiling panel, artefact control for SMM control protein annotation, biochemical, small-molecule microarray, Alexa647 label, 635/667 nm fluorescence (AID 1118).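 Also: score merges 667 nm emission intensity and signal-to-noise per printed compound spot.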 The note with it: BSA-A647 binding, fluorescence 635 nm, higher = more signal.
Sequence of Albumin (Bos taurus) (P02769 whole entry, looked up): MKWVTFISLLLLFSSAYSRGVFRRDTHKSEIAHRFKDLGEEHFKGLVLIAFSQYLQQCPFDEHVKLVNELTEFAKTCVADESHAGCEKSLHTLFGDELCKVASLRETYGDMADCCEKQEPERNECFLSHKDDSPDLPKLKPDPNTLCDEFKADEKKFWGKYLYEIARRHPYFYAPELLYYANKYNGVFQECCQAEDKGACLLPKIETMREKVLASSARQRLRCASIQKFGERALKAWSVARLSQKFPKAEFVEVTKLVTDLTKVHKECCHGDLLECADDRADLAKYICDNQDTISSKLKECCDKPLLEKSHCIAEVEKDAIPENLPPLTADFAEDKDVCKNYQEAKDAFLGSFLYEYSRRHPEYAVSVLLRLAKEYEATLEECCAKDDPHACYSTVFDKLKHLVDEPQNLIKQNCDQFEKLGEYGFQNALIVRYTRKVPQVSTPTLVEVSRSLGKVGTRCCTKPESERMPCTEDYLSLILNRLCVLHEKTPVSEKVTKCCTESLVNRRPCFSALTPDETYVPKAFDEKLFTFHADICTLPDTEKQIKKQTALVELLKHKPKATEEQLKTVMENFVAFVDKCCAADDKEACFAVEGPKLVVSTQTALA
The nature of assay [1]: small-molecule microarray binders of probe aXIP, primary screen, biochemical, NeuroSMM set, 635/667 nm fluorescence (AID 1119).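 Also: probe is the protein aXip251-270 applied at 1 µg/mL to compound-printed slides; binding of probe to printed compounds measured as 667 nm fluorescence plus signal to noise.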 The settings on record: higher = more signal, called active from +8 up or from −8 down.
A short description of assay [2]: small-molecule binders of probe aNOTCH3, primary screen, biochemical, small-molecule microarray, 635/667 nm fluorescence (AID 1120).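 Also: probe is a biotin-tagged antibody raised against NOTCH3 rather than NOTCH3 protein; score merges spot fluorescence near 667 nm with spot signal to noise.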 The settings on record: higher = more signal.
The nature of assay [3]: small-molecule binders of probe aNOTCH2, primary screen, biochemical, small-molecule microarray, 635/667 nm fluorescence (AID 1121).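 Also: score merges feature fluorescence read at 667 nm with its signal to noise.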 The settings on record: higher = more signal.
In assay [4] the target is Carbonic anhydrase 2 (Homo sapiens) (UniProt P00918). The assay is described as follows: CAII small-molecule binders, profiling panel, biochemical, small-molecule microarray, Alexa647-labelled CAII (AID 1122). The note with it: CAII-A647 binding fluorescence, higher = more signal.
A short description of assay [5]: COS7 lysate on small-molecule microarray, probe aHis, 635 nm (AID 1123).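 Also: z-score combines 667nm fluorescence intensity with signal-to-noise per printed compound spot.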 The settings on record: COS7 cell lysate, fluorescence, higher = more signal.
Assay [6] in a line: compound binding in COS7 lysate, probe aLAP1, primary screen, cell lysate, small-molecule microarray (AID 1124).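 Also: lysate comes from COS7 cells expressing LAP1 and is applied at 0.3 µg/mL; score merges spot fluorescence near 667 nm with signal-to-noise over triplicate slides.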 The settings on record: probe aLAP1, fluorescence, higher = more signal.
Another assay has as its system Sam68 (KHDRBS1). The experiment in a line: Sam68 small-molecule binders, primary screen, biochemical, small-molecule microarray, 635 nm fluorescence (AID 1125).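 Also: score merges 667 nm channel intensity with signal to noise over triplicate slides.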 The settings on record: small-molecule microarray binding, higher = more signal.
For assay [7], the system named is Chordin-like protein 2 (CHRDL2). The assay is described as follows: CHRDL2 small-molecule binders, primary screen, biochemical, small-molecule microarray, 635 nm fluorescence (AID 1126).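 Also: printed compound slides probed with Chrdl2 protein at 4 µg/mL for 1 h at 4 C; score merges 667 nm emission intensity with signal to noise over three replicate slides.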 The note with it: small-molecule microarray binding, fluorescence 635 nm; higher = more signal.
For assay [8], the target named is Concanavalin-A (Canavalia ensiformis) (UniProt P02866). The experiment in a line: ConA small-molecule binders, primary screen, artefact control for SMM control protein annotation, biochemical, small-molecule microarray, Alexa647 label, 635 nm (AID 1127).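 Also: z combines 667 nm emission intensity with signal-to-noise across three replicate slides.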 The note with it: ConA-A647 binding fluorescence, higher = more signal.
Sequence of Concanavalin-A (Canavalia ensiformis) (P02866 whole entry, looked up): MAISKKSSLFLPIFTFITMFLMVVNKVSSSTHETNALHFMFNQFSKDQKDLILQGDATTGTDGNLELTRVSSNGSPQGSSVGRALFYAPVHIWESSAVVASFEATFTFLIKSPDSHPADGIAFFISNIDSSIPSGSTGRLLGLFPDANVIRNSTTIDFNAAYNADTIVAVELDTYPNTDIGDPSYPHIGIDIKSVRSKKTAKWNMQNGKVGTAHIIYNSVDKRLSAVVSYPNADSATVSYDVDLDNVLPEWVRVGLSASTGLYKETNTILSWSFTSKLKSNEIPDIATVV
Assay [9] can be described thus: anti-His antibody binders, primary screen, artefact control for SMM control protein annotation, biochemical, small-molecule microarray, 635 nm fluorescence (AID 1128).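 Also: score merges feature fluorescence with signal-to-noise for each printed compound spot.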 The note with it: anti-His Alexa647 antibody binding, higher = more signal.
The subject of assay [10] is Human papillomavirus type 1a E7 protein (residues 1-88). The assay is described as follows: HPV1a E7 small-molecule binders, primary screen, biochemical, small-molecule microarray, residues 1-88, 635 nm (AID 1129). The note with it: small-molecule microarray binding, fluorescence 635 nm; higher = more signal.
For assay [11], the target named is Focal adhesion kinase 1 (Homo sapiens) (UniProt Q05397). The experiment in a line: small-molecule microarray binders of FAK, primary screen, biochemical, 635/667 nm fluorescence, BSA, DTT (AID 1130).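 Also: composite of spot emission at 667 nm and signal to noise over triplicate slides.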 The note with it: PTK2 binding, 635 nm fluorescence, higher = more signal.
Sequence of Focal adhesion kinase 1 (Homo sapiens) (Q05397 whole entry, looked up): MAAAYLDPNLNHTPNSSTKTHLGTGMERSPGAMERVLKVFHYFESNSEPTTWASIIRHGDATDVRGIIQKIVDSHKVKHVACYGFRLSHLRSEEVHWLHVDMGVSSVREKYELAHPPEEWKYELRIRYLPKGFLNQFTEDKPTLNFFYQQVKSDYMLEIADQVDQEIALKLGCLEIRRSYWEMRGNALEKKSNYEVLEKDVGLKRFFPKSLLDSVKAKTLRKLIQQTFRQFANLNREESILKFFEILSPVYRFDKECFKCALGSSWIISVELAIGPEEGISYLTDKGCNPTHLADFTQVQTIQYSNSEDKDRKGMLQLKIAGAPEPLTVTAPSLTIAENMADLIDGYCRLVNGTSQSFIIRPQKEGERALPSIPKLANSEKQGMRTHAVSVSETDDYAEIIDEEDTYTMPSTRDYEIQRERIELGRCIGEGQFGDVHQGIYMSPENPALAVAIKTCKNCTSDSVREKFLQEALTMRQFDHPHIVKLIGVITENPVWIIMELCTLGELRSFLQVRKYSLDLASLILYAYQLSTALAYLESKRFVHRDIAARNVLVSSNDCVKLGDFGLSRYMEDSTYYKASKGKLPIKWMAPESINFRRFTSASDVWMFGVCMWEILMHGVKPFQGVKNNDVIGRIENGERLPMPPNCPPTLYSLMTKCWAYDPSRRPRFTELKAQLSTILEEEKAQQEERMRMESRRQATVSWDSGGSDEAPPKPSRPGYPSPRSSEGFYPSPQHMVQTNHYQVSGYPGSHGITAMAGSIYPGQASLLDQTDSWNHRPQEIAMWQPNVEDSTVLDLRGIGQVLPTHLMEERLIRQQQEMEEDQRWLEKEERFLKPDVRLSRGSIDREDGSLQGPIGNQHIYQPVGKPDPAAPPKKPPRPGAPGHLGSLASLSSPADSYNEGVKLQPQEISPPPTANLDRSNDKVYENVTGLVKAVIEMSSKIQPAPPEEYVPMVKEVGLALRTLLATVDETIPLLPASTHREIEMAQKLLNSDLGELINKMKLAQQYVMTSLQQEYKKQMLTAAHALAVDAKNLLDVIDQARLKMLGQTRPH
The subject of assay [12] is Fibrinogen (Alexa647-labelled). The experiment in a line: fibrinogen binders on compound microarrays, profiling panel, artefact control for SMM control-protein annotation, biochemical, small-molecule microarray, 635/667 nm fluorescence (AID 1131).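 Also: z-score merges 667 nm fluorescence with per-spot signal-to-noise over triplicate slides.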 The note with it: fibrinogen-A647 binding fluorescence, higher = more signal.
In assay [13] the target is Follistatin (Homo sapiens) (UniProt P19883). The experiment in a line: follistatin binders on small-molecule microarrays, primary screen, biochemical, small-molecule microarray, 635/667 nm fluorescence (AID 1132). The note with it: FST binding, 635 nm fluorescence, higher = more signal.
Sequence of Follistatin (Homo sapiens) (P19883 whole entry, looked up): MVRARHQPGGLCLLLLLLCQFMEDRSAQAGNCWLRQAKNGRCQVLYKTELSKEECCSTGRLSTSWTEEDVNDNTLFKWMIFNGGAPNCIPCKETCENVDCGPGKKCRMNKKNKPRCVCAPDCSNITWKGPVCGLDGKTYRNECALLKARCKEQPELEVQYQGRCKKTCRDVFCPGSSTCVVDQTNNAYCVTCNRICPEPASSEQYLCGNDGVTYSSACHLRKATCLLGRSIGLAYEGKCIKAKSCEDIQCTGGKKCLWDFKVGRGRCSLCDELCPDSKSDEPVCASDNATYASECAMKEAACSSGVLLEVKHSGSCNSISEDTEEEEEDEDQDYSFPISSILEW
Assay [14] addresses Fibroblast growth factor 2 (Homo sapiens) (UniProt P09038). The experiment in a line: FGF2 binders on small-molecule microarrays, primary screen, biochemical, small-molecule microarray, 635/667 nm fluorescence (AID 1133). The settings on record: small-molecule microarray binding, FGF2, fluorescence 635/667; higher = more signal.
Assay [15] in a line: mitochondrial membrane potential change in A549 cells, profiling panel, cell-based, JC-1 fluorescence, basal, 24 h, 100 nL (AID 1138).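 Also: A549 lung adenocarcinoma cells under basal conditions with no added stimulus; test concentration not given here.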 The settings on record: higher = more signal.
Another assay concerns Lefty1. The experiment in a line: Lefty1 binders on small-molecule microarrays, primary screen, biochemical, small-molecule microarray, 635/667 nm fluorescence (AID 1139). The settings on record: small-molecule microarray binding, fluorescence 635/667; higher = more signal.
In assay [16] the test system is wheat germ agglutinin (Triticum aestivum), Alexa647-labelled. The experiment in a line: wheat germ agglutinin binders on compound microarrays, profiling panel, artefact control for SMM control-protein annotation, biochemical, small-molecule microarray, 635/667 nm fluorescence (AID 1140).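 Also: score merges 667 nm feature emission with signal to noise over triplicate slides.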 The note with it: WGA-A647 binding, 635 nm fluorescence, higher = more signal.
Assay [17] has as its target Luciferin 4-monooxygenase (Photinus pyralis) (UniProt P08659). The assay is described as follows: firefly luciferase enzyme inhibitors, primary screen, biochemical, luminescence, purified enzyme, 2006 set (AID 1141).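 Also: cell-free assay with purified firefly luciferase at 100 ng per well in PBS; test concentration not given here.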 The note with it: SteadyGlo luminescence, 30 min, higher = more signal, called active from +8 up or from −8 down.

Activity calls are given as the source filed them.

Sequence of Luciferin 4-monooxygenase (Photinus pyralis) (P08659 whole entry, looked up): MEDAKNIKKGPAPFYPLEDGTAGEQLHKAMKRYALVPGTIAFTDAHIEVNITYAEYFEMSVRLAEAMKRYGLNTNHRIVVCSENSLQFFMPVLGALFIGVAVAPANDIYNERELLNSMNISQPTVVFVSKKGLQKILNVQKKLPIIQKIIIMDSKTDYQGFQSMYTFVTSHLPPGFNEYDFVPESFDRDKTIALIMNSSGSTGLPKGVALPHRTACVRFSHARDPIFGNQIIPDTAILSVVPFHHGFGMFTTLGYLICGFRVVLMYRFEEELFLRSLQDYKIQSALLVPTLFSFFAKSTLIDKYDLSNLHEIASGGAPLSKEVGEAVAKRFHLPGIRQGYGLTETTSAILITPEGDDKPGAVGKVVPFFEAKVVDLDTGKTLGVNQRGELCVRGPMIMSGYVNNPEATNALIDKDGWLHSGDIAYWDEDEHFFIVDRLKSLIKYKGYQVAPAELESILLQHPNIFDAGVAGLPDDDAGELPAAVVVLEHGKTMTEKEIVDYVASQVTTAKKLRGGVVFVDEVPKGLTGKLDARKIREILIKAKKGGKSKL
Sequence of Fibroblast growth factor 2 (Homo sapiens) (P09038 whole entry, looked up): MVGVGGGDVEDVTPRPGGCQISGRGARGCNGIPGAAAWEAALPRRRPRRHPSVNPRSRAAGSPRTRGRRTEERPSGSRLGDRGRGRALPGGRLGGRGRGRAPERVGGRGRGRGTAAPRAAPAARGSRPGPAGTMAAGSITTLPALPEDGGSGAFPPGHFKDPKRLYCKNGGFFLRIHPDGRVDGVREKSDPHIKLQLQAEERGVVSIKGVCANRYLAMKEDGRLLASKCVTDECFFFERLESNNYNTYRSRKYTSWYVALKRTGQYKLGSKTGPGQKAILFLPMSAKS

As to `CCOC(=O)C1=C[C@@H](c2ccccc2)N(S(=O)(=O)c2ccc(C)cc2)[C@H]1c1ccc(OC)cc1`, the composite z-score with Albumin (Bos taurus) came out at 0.72; in [2], 0.815; in assay [3], 0.493; in assay [4], 0.614; in [5], 1.71; in [6], 0.755. Besides, the composite z-score in the assay with Sam68 (KHDRBS1) was 1.32; in assay [7], -0.224; in assay [8] it was 1.1; in assay [9], 0.546; in assay [10], 0.957; in assay [11], 0.501. Further, the composite z-score in assay [12] is 0.935; in [13], 0.609; in [14] it was 0.217; in the assay on Lefty1, -0.0395; in assay [16], 1.11. Moreover, the composite Z-score in assay [1] is -0.0164 (inactive). The z-score in assay [15] is 1.77; in assay [17], 1.51 (inactive).
As for `[N-]=[N+]=Nc1ccccc1C[C@@]1(C(N)=O)N=C(c2ccc(OCCCO)cc2)O[C@@H]1c1ccccc1N=[N+]=[N-]`, the composite z-score with Albumin (Bos taurus) is 1.01; in [2], 0.0059; in assay [3], 0.0342; in [4], 0.441; in [5], 1.34; in assay [6], -0.0264. For the same compound, the composite z-score with Sam68 (KHDRBS1) was 0.666; in assay [7] it was -0.359; in [8], 0.716; in assay [9], 1.76; in assay [10] it was 1.23; in [11], 0.0444. Moreover, the composite z-score is 0.637 in assay [12]; 0.062 in assay [13]; -0.0354 in [14]; -0.37 with Lefty1; 0.0911 in [16]. In addition, the composite Z-score in assay [1] is 0.127 (inactive). Besides, the z-score is -0.498 in assay [15] and -4.2 (inactive) in [17].
`CCCC[C@@H]1C[C@H]1[C@@H](NC(=O)c1cccs1)c1ccccc1C(F)(F)F`: the composite z-score with Albumin (Bos taurus) amounted to 0.485; in assay [2], 0.265; in [3] it was 0.0117; in [4] it was 0.431; in assay [5], 2.62; in assay [6] it was 0.588. Also, the composite z-score with Sam68 (KHDRBS1) is 1.27; in assay [7], -0.319; in assay [8], 1.08; in assay [9] it was 1.01; in [10], 1.2; in assay [11] it was -0.157. Also, the composite z-score in assay [12] was 0.982; in [13], -0.152; in [14], 0.28; with Lefty1 it was -0.716; in assay [16] it was 0.839. Also, in assay [1], the composite Z-score was -0.147 (inactive). Also, the z-score is 0.245 in [15] and 1.75 (inactive) in assay [17].
In the case of `CC1=C2[C@@H](CCc3ccccc3)OB(O)C[C@@H]2[C@@H]2C(=O)N(Cc3ccccc3)C(=O)[C@@H]2C1`, the composite z-score with Albumin (Bos taurus) is 0.415; in [2], -0.145; in assay [3], -0.0735; in assay [4], 0.585; in assay [5], 0.328; in assay [6], -0.294. In addition, the composite z-score with Sam68 (KHDRBS1) was 0.227; in assay [7], 0.226; in assay [8] it was 0.948; in assay [9] it was 0.0349; in [10], 0.55; in assay [11] it was -0.0683. Also, the composite z-score was 0.987 in [12]; 0.946 in [13]; 0.33 in [14]; 0.388 in the assay with Lefty1; 0.505 in assay [16]. In addition, the composite Z-score in assay [1] is 0.831 (inactive). In addition, the results for the z-score in assay [15] and in [17] were 0.758 and -0.653 (inactive), respectively.
Take `COCCCNC(=O)[C@@]1(Sc2ccc(C)cc2)CC(=O)N(C2Cc3ccccc3C2)[C@@H]1c1ccc(CO)cc1`: the composite z-score is 0.0753 in the assay with Albumin (Bos taurus); -0.157 in [2]; -0.181 in assay [3]; 0.748 in assay [4]; 0.537 in assay [5]; 0.352 in assay [6]. In addition, the composite z-score is 0.209 in the assay on Sam68 (KHDRBS1); -1.86 in assay [7]; 0.163 in assay [8]; 0.72 in assay [9]; 0.336 in assay [10]; -0.296 in assay [11]. Further, the composite z-score was -0.841 in [12]; -1.22 in [13]; -1.35 in [14]; -1.1 in the assay on Lefty1; -1.47 in [16]. Further, in [1], the composite Z-score was 1.23 (inactive). Further, the z-score is -0.318 in assay [15] and 0.925 (inactive) in assay [17].
